# From PubChem BioAssay AID743441 (Broad Institute, 2014)
# Entries with a potency or affinity are not part of this list. The source made the active and inactive calls.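 Rule for the calls: active = cell toxicity seen as a signal drop, with half-maximal potency at most twice the top valid dose; inconclusive = flat curve with a partial drop, or a poor fit; inactive = the rest, including rises in signal.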
# Assay: HEK293T cell cytotoxicity, dose response, cytotoxicity control, CellTiter-Glo luminescence, cherry-picked samples, set 4 (AID 743441)
# Settings: HEK293T viability, ATP luminescence CellTiter-Glo, 72 h; series mostly up to 26 µM; activity change, negative = cytotoxicity: at the top concentration
row,Compound,"activity change, negative = cytotoxicity"
1,COc1ccc(Nc2oc(-c3ccco3)nc2S(=O)(=O)c2ccc(F)cc2)cc1,-2.57 unspecified (inactive)
2,C[C@@H]1CCCCO[C@H](CN(C)CC2CC2)[C@H](C)CN([C@@H](C)CO)C(=O)c2cc(NC(=O)Nc3cccc4ccccc34)ccc2O1,12.6 unspecified (inactive)
3,O=C(O)c1cc([N+](=O)[O-])ccc1NCc1ccccc1,13.4 unspecified (inactive)
4,COc1ccc2[nH]c3c(=O)n(CCCCC(=O)NCCC(C)C)c(=S)[nH]c3c2c1,7.22 unspecified (inactive)
5,COc1ccc(NC(=O)c2ccc(-c3ccc([N+](=O)[O-])cc3)o2)cc1,8.52 unspecified (inactive)
6,CCOC(=O)c1c(NC(=O)Cc2cccs2)sc(C)c1C,21 unspecified (inactive)
7,CC1(Cc2ccccc2C#N)C(=O)Nc2cc(-c3ccccc3Cl)ccc21 (stereo not drawn),-13.1 unspecified (inactive)
8,Cc1[nH]c(=S)sc1Cc1ccc(Cl)c(Cl)c1,0.291 unspecified (inactive)
9,COc1cccc(C(=O)Nc2cc(C)nn2-c2ccccc2)c1OC,14.1 unspecified (inactive)
10,Cc1noc(C)c1NC(=O)Nc1ccc2c(c1)C(=O)N([C@H](C)CO)C[C@@H](C)[C@@H](CN(C)C(=O)Nc1ccc3c(c1)OCO3)OCCCC[C@@H](C)O2,8.97 unspecified (inactive)
11,C[C@@H]1CCCCO[C@H](CN(C)C(=O)CCCN(C)C)[C@H](C)CN([C@@H](C)CO)C(=O)c2cc(NC(=O)Nc3cccc4ccccc34)ccc2O1,23.1 unspecified (inactive)
12,Cc1ccc(C)c(NC(=O)CSc2nc3nc(-c4cccs4)cc(C(F)(F)F)c3c(=O)[nH]2)c1,18.9 unspecified (inactive)
13,CSc1nc(N)nc(SC2C=CCCC2)c1C#N (stereo not drawn),2.53 unspecified (inactive)
14,CC(CNc1ccc(Cl)cc1)(CNc1ccc(Cl)cc1)[N+](=O)[O-],6.79 unspecified (inactive)
15,CC[C@H]1OC(=O)[C@H](C)[C@@H](O[C@H]2C[C@@](C)(OC)[C@@H](O)[C@H](C)O2)[C@H](C)[C@@H](O[C@@H]2O[C@H](C)C[C@H](N(C)C)[C@H]2O)[C@](C)(O)C[C@@H](C)[C@@H]2N[C@@H](COCCOC)O[C@H]([C@H]2C)[C@]1(C)O,8.74 unspecified (inactive)
16,Cc1ccc(S(=O)(=O)N2CC[C@H]3[C@H](CO)Nc4ccc(Br)cc4[C@H]32)cc1,23.6 unspecified (inactive)
17,Cc1cc(C)c(C#N)c(N2CCN(c3ccccc3)CC2)n1,-9.92 unspecified (inactive)
18,COC(=O)c1c(NC(=O)CCC(=O)O)sc(Cc2ccccc2)c1C,9.22 unspecified (inactive)
